In the library only some 21% were active in any assay of this set; here they are far more common.
Shiga toxin inh = inhibitors of Shiga toxin in Vero cells; AID 2315; inhibition, % at 38.7 µM; 9.2% of 290,000 active; Vero cells, Shiga toxin protein synthesis inhibition reporter; in the data active = inhibition mostly above about 28%, no sharp cut-off; inactive = mostly below about 43%
Sm TGR block = S. mansoni TGR enzyme inhibition. Q962Y6. Potency, µM (doses to about 114 µM), hits mostly inhibitors. purified TGR, DTNB reduction, TNB absorbance 405 nm. 3% of 360,000 active; also: nearly all actives have a fitted effect of over 60% in size
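TGR 20 nM + NADPH 100 uM (dispensed conc.), cpd preinc 15 min RT; start with NADPH (500 uM addition) then DTNB (15 mM addition). Kinetic TNB absorbance, 405 nm filter. Four-parameter Hill fit across titration.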
Pf growth 96h = inhibits malaria parasite growth, 96 h; Potency, µM (doses to about 28.7 µM), most hits filed as inhibitors; P. falciparum luciferase reporter growth, 96 h; 6.9% of 320,000 active; AID 504834
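Two-generation exposure (96 h) targets delayed-death phenotype. Reporter parasites carrying integrated firefly luciferase, in red cells at 2% hematocrit and 0.05% parasitemia final, kept at 37 C, 5% CO2; luminescence loss indicates inhibition.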
CHX counter = counter-screen for Shiga toxin inhibitors: cycloheximide protein synthesis inhibition; 12% of 300,000 active; cell reporter, cycloheximide protein synthesis inhibition counterscreen; max response, %; AID 2314; in the data active = max response mostly above about 13%, no sharp cut-off; inactive = mostly below about 14%; also: read at 38.3 µM for the half of the compounds with a filed dose
Pf growth 48h = P. falciparum growth inhibition at 48 hours (one generation). P. falciparum luciferase growth in erythrocytes, 48 h. Potency, µM (top dose mostly 28.7 µM), usual class: inhibitors. 5.9% of 310,000 active. AID 504832
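Growth was read as firefly luciferase luminescence after a 48 h, 37 C, 5% CO2 exposure of compounds to reporter-bearing P. falciparum cultures (0.1% parasitemia, 2% hematocrit final) in Albumax-supplemented RPMI 1640.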
NS1 inh = blocks influenza NS1 protein function; Potency, µM (highest dose often 46.1 µM); 0.4% of 270,000 active; AID 2326; calls by dose curve; also: actives are rising curves; nearly all actives have a fitted effect of over 50% in size
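Recovery from NS1-induced slow growth read by OD600 in budding yeast switched to galactose assay medium (pH 6.0, -URA) at 1:100 dilution. Compound 23 nl per well; the matching strain lacking NS1 serves as control.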
Each line names hits and unclear results; the compound was inactive in the other large screens. Unless noted, calls follow the shape of the dose curve; as a rule, active = well fitted curve in the direction sought with a large enough effect; inconclusive = small, poorly fitted or top-dose-only effect, or another doubt; inactive = no such curve, though single readings can be large; an effect the other way counts as inactive or inconclusive.

COc1ccc(CCNC(=O)CC(Cc2ccccc2)C(=O)O)cc1OC (stereo not drawn)	none
c1ccc(NC2=Nc3ccccc3CC2)cc1	Shiga toxin inh 45, Pf growth 96h inconclusive, CHX counter 37 (no result: Pf growth 48h)
CCCn1c(=NC(=O)CS(=O)(=O)c2ccccc2)sc2cc(S(C)(=O)=O)ccc21	Pf growth 96h inconclusive, Pf growth 48h inconclusive (no result: Shiga toxin inh, CHX counter, NS1 inh)
CC1=C(C(=O)NC(C)c2ccc3c(c2)OCCO3)C2(CCC(C)CC2)OC1=O (stereo not drawn)	Pf growth 96h 10µM, Pf growth 48h inconclusive
Cc1ccc(-c2nc3sc4c(c3c(=O)n2N)CCCC4)cc1	Pf growth 96h 7.4µM, CHX counter 59 (no result: Pf growth 48h)
O=C(Nc1ccc(N2CCCCC2)cc1)C1CCCN1S(=O)(=O)c1ccc(F)cc1 (stereo not drawn)	none (no result: Shiga toxin inh, CHX counter, NS1 inh)
Cc1ccc(CNC(=O)CSCC(=O)O)cc1	none (no result: Pf growth 48h)
O=C(/C=C\c1ccccc1)Nc1ccc(NC(=O)c2ccco2)cc1	Pf growth 48h inconclusive (no result: NS1 inh)
CC(=O)N1CCN(Cc2nc3cc(NC(=O)C4CCCCC4)ccc3n2C)CC1	Pf growth 96h 1.9µM
CCOC(=O)c1nn(-c2ccc3c(c2)OCCO3)cc1O	Shiga toxin inh 84, CHX counter 40 (no result: NS1 inh)
O=C1c2ccc3c4c(ccc(c24)C(=O)N1c1cccc(O)c1)CC3	none (no result: NS1 inh)
O=C(NC1CCSC1=O)c1ccc(Cl)cc1 (stereo not drawn)	none (no result: Pf growth 48h)
CCS(=O)(=O)N1Cc2ccccc2CC1C(=O)Nc1ccc(NC(C)=O)cc1 (stereo not drawn)	none (no result: Pf growth 96h)
Cc1ccc(Cn2c(CN3CCN(C(=O)c4ccco4)CC3)nc3c2c(=O)n(C)c(=O)n3C)cc1	Pf growth 96h inconclusive, Pf growth 48h 2.08µM
Cc1ccccc1N(CC(=O)NCCc1ccccc1)C(=O)c1ccc(N2CCCC2)nc1	Pf growth 96h inconclusive, Pf growth 48h 10µM
CCCN1C(=O)C(O)(c2c(C)[nH]c3ccccc23)c2ccccc21 (stereo not drawn)	Sm TGR block 44.7µM
CCOC(=O)C1=C(C)NC(SC)=C(C#N)C1CC(C)C (stereo not drawn)	Pf growth 96h inconclusive, Pf growth 48h 1.7µM
O=C(O)CCCC(=O)Nc1cccc2cccnc12	none
Cc1cc(Cl)ccc1NS(=O)(=O)c1c(C(=O)N2CCC(C)CC2)c(C)n(C)c1C	none (no result: Shiga toxin inh, Pf growth 96h, CHX counter, Pf growth 48h, NS1 inh)
CCN(C(=O)CN1CCN(c2ccc(O)cc2)CC1)c1c(N)n(Cc2ccccc2)c(=O)[nH]c1=O	Sm TGR block inconclusive, Pf growth 96h 4.7µM, Pf growth 48h inconclusive
Cc1ccc(/C=N\NC(=O)C2CC(=O)N(c3ccccc3)C2)o1 (stereo not drawn)	CHX counter 24.4
O=C(NC1CC1)C1=C[C@H](c2csc3ccccc23)C[C@H](OCCCCO)O1	Pf growth 48h inconclusive
O=C(c1ccc(S(=O)(=O)c2ccccc2Cl)c([N+](=O)[O-])c1)N1CCCCCC1	Pf growth 96h 13µM, Pf growth 48h inconclusive
CCC(C)NCCOCCOc1ccccc1-c1ccccc1 (stereo not drawn)	Pf growth 96h inconclusive, Pf growth 48h inconclusive
O=C1O[C@@H]([C@H](O)[C@H](O)[C@H](O)CO)[C@@H](O)[C@@H]1O	none (no result: Shiga toxin inh, Sm TGR block, Pf growth 96h, CHX counter, Pf growth 48h)
CCOC(=O)C1=C(CNCc2ccc(C)cc2)NC(=O)NC1c1cc(C)ccc1C (stereo not drawn)	Pf growth 96h 3.3µM (no result: Pf growth 48h)
CC(C)(C)CC(=O)Nc1nnc(CCc2ccccc2)s1	CHX counter 29, Pf growth 48h inconclusive
COC(=O)N/N=C(\C)c1ccc(Br)cc1	none (no result: Pf growth 48h)
C=C1CCN(C(CC(C)C)C(=O)NCc2ccc(Cl)c(Cl)c2)S(=O)(=O)c2ccccc21 (stereo not drawn)	none (no result: Sm TGR block, Pf growth 96h, Pf growth 48h, NS1 inh)
Cc1nn2c(NCCCn3ccnc3)cc(C(C)C)nc2c1-c1ccccc1	Pf growth 96h 8.3µM, Pf growth 48h 2.1µM
CC(C)COc1ccc(C(=O)N/C(=C\c2cccc([N+](=O)[O-])c2)C(=O)OC(C)C)cc1	Pf growth 48h 0.15µM
CCN(Cc1ccccc1)c1ccc(/C=N/N2CCOCC2)cc1	Shiga toxin inh 28, CHX counter 36
O=S(=O)(NC1CCCC1)c1cccc(S(=O)(=O)N2CCC(n3nnc4ccccc43)CC2)c1	Pf growth 48h 10µM
O=C(CN(Cc1ccc2c(c1)OCO2)C(=O)CNS(=O)(=O)c1ccccc1)NCc1ccco1	Pf growth 96h 2.3µM
COc1ccc(NC(=O)C(=S)N2CCCC2)cc1	Pf growth 96h inconclusive, CHX counter 30
CCN1CCc2c(sc(NC(=S)NC(=O)c3ccco3)c2C(N)=O)C1	CHX counter 14
Cc1ccc(NC(=O)CN2C(=O)N/C(=C/c3cccn3-c3ccc(C(=O)O)cc3)C2=O)cc1	Sm TGR block inconclusive, NS1 inh inconclusive
COc1ccc(S(=O)(=O)NCC(=O)N(CC(=O)NCc2ccco2)Cc2ccccc2)cc1	none
CC(C)CNc1ncnc2c1sc1nc(N3CCOCC3)c3c(c12)CC(C)(C)OC3	Pf growth 96h inconclusive, Pf growth 48h inconclusive

Assay outcomes: PubChem BioAssay, National Center for Advancing Translational Sciences (NCATS)
